# According to PubChem BioAssay (EPA / NIEHS):
# Results filed as inconclusive are left out. Activity calls are given as the source filed them. The calls were made as follows: active = hit-call score of the fitted dose curve at least 0.9, where 1 is the maximum; inconclusive = response in the unintended direction; inactive = score below 0.9.
# Read-out: sulfotransferase (SULT2A), SULT2A1 (gene 6822)
# Assay: CLD_SULT2A_24hr: CellzDirect (CLD) Gene Expression Assay for sulfotransferase (SULT2A) at 24 hours (AID 2283694);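 as to AC50: potency for increased SULT2A1 mRNA level as induction over DMSO baseline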
# Procedure: CLD_24hr is a cell-based, multiplexed-readout assay that uses hepatocyte, a human liver primary cell, with measurements taken at 24 hours after chemical dosing in a 96-well plate.CLD_SULT2A_24hr is one of 16 assay component(s) measured or calculated from the CLD_24hr assay. It is designed to make measurements of mRNA induction, a form of inducible reporter, as detected with chemiluminescence signals by Quantitative Nuclease Protection Assay (qNPA) technology.Data from the assay component CLD_SULT2A_24hr was analyzed at the endpoint, CLD_SULT2A_24hr, in the positive analysis fitting direction relative to DMSO as the negative control and baseline of activity. Using a type of inducible reporter, gain-of-signal activity can be used to understand changes in the reporter gene as they relate to the gene SULT2A1. Furthermore, this assay endpoint can be referred to as a primary readout. To generalize the intended target to other relatable targets, this assay endpoint is annotated to the transferase intended target family, where subfamily is sulfotransferase.
# Human hepatocyte cultures were treated daily for two consecutive days with fresh dosing solutions containing appropriate concentrations of the 320 ToxCast chemicals (chemical identities were blinded to CellzDirect and other ToxCast collaborators), vehicle control (0.2% DMSO), and positive control inducers as summarized in Table 1. Due to the large number of treatment groups and chemicals examined, the ToxCast chemicals were divided into two groups (spanning two independent cultures of hepatocytes from separate donor preparations (Hu778: ToxCast plates 1 and 2; Hu776: ToxCast plates 3 and 4). Each preparation of human hepatocyte cultures was treated with respective vehicle control, medium only control, set of six positive controls/reference chemicals for the five hepatic receptor pathways, and a subset of eight of the ToxCast chemicals (indoxacarb, pyrithiobac-sodium, norflurazon, cyhalofop-butyl, methomyl, thiram, acetochlor, and propiconazole). These replicate data, coupled with internal replicates designed within the blinded ToxCast chemical library, provided additional data to evaluate interindividual differences between hepatocyte preparations and their potential impact on chemical profiles.Cell morphology and integrity were evaluated using phase-contrast microscopy as an indicator of hepatocyte cell health (Tyson & Green, 1987). Cultures for each treatment group (i.e., media, vehicle [0.2% DMSO], positive control inducers [multiple concentrations], and the ToxCast chemicals [multiple concentrations]) were observed and cell morphology was assessed relative to vehicle control cultures at each harvest time point (0, 6, 24, or 48 h). […] Images were evaluated at the conclusion of the study to assess changes in cell integrity and account for the effects of chemical exposure on uncharacteristic changes in concentration-dependent gene expression profiles. The results from these determinations of apparent cytotoxicity were annotated (yes/no) alongside the corresponding qNPA data for reference.At the conclusion of each treatment period, hepatocyte cultures (96-well) were washed with 1 volume of HBSS, lysed by addition of 25 ul ArrayPlate lysis buffer (HTG, Tucson, AZ), and 70 ul/well of Denaturation Oil, denatured by incubation at 95C for 10 min, and frozen at approximately -70C until analysis by nuclease protection assay (qNPA) (Roberts et al., 2007). For qNPA analysis, cell lysates were thawed at 50C for approximately 30 min, qNPA probes were added, and samples were incubated at 95C for 10 min to begin the detection process by denaturing the target RNA, dissociating the duplexes and secondary structure hybridization. At the conclusion of the hybridization period, S1 nuclease reagent was added to each sample to digest all nonprotected nucleotides at 50C for 60-90 min. […]
SMILES,outcome,AC50
C#CCN1C(=O)COc2cc(F)c(N3C(=O)C4=C(CCCC4)C3=O)cc21,inactive,–
CC(C)(C)C(O)/C(=C\c1ccc(Cl)cc1Cl)n1cncn1 (configuration not stated),inactive,–
CNC(=O)/C=C(\C)OP(=O)(OC)OC,inactive,–
Cc1cc(C)nc(NC(=O)NS(=O)(=O)c2ccccc2C(=O)OC2COC2)n1,inactive,–
O=S(=O)(O)C(F)(F)C(F)(F)C(F)(F)C(F)(F)C(F)(F)C(F)(F)C(F)(F)C(F)(F)F,inactive,–
COc1cc(OC)nc(NC(=O)NS(=O)(=O)c2cc(NC=O)ccc2C(=O)N(C)C)n1,inactive,–
O=[N+]([O-])/N=C1\NCCN1Cc1ccc(Cl)nc1,inactive,–
CC(C)OC(=O)Nc1cccc(Cl)c1,inactive,–
COC(=O)c1ccccc1S(=O)(=O)NC(=O)Nc1nc(C)nc(OC)n1,inactive,–
CCS(=O)(=O)c1cccnc1S(=O)(=O)NC(=O)Nc1nc(OC)cc(OC)n1,inactive,–
CC(C)N(C(=O)COc1nnc(C(F)(F)F)s1)c1ccc(F)cc1,inactive,–
ClC1C(Cl)C(Cl)C(Cl)C(Cl)C1Cl (configuration not stated),inactive,–
COP(=S)(OC)Oc1ccc([N+](=O)[O-])cc1,inactive,–
O=C(NC(=O)c1c(F)cccc1F)Nc1ccc(OC(F)(F)C(F)OC(F)(F)F)c(Cl)c1 (configuration not stated),inactive,–
O=C(O)CCCOc1ccc(Cl)cc1Cl,inactive,–
CCC(C)(NC(=O)c1cc(Cl)c(C)c(Cl)c1)C(=O)CCl (configuration not stated),inactive,–

SMILES,outcome,AC50
COC(=O)c1ccccc1S(=O)(=O)NC(=O)N(C)c1nc(C)nc(OC)n1,inactive,–
CCOCN(C(=O)CCl)c1c(C)cccc1CC,inactive,–
CCCN(CCC)c1c([N+](=O)[O-])cc(C(F)(F)F)cc1[N+](=O)[O-],inactive,–
COc1nn(CSP(=S)(OC)OC)c(=O)s1,inactive,–
N#CN,inactive,–
CC[C@H](C)[C@H]1O[C@]2(C=C[C@@H]1C)C[C@@H]1C[C@@H](C/C=C(\C)[C@@H](O[C@H]3C[C@H](OC)[C@@H](O[C@H]4C[C@H](OC)[C@@H](O)[C@H](C)O4)[C@H](C)O3)[C@@H](C)/C=C/C=C3\CO[C@@H]4[C@H](O)C(C)=C[C@@H](C(=O)O1)[C@]34O)O2 (tested in a mixture with another compound),–,12.3 µM (active)
C[C@H]1[C@H](c2ccc(Cl)cc2)SC(=O)N1C(=O)NC1CCCCC1,inactive,–
CCc1ccc(C(=O)NN(C(=O)c2cc(C)cc(C)c2)C(C)(C)C)cc1,inactive,–
CCC(C)Nc1c([N+](=O)[O-])cc(C(C)(C)C)cc1[N+](=O)[O-] (configuration not stated),inactive,–
COP(=O)(OC)OC=C(Cl)Cl,inactive,–
CC(C)(C)C(O)C(Oc1ccc(Cl)cc1)n1cncn1 (configuration not stated),inactive,–
CNC(=O)CSP(=S)(OC)OC,inactive,–
Oc1cc(Cl)ccc1Oc1ccc(Cl)cc1Cl,inactive,–
CCOC1Oc2ccc(OS(C)(=O)=O)cc2C1(C)C (configuration not stated),inactive,–
O=C(O)C(F)(F)C(F)(F)C(F)(F)C(F)(F)C(F)(F)C(F)(F)C(F)(F)F,inactive,–
Clc1ccccc1-c1nnc(-c2ccccc2Cl)nn1,–,0.852 µM (active)
